# According to PubChem BioAssay (NCI):
# This is part of a sample that, as a whole, favours compounds with a hit. Of some 83,000 tested, about 20% had one in any assay.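 Percent growth is the endpoint: 0 to 100 indicates growth inhibition (40 means 60% inhibition), 0 means no net growth, and negative values indicate cell death.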 Values without a mark were called inactive. Calls of active or inactive are those of the source. Rule for the calls: active = growth percent below 10; inactive = the rest.
# Tested on: MDA-MB-468 breast
# Experiment: NCI-60 one-dose screen, 48 h (100 = growth as untreated, 0 = no growth, -100 = all killed)
# Settings: 10 µM unless noted
row,SMILES,growth
1,CCc1ccc(-c2ccc(=O)n(-c3ccc(S(N)(=O)=O)cc3)n2)cc1,7.89% (active)
2,N#Cc1nc(-c2ccccc2)oc1S(=O)(=O)N1CCN(c2ccccc2)CC1,98.3%
3,CC(C)[C@H]1COC(=O)N1[C@@H]1C(=O)N([C@@H](CCC(=O)N2CCN(C3CCCC3)CC2)C(=O)N[C@@H]2CCCc3ccccc32)[C@@H]1/C=C/c1cccc(Br)c1,-21.6% (active)
4,Cn1c(=O)[nH]c(=O)c2nc3c(nc21)-c1ccccc1C3=O,82.8%
5,CC(=O)Nc1ccc(S(=O)(=O)N/N=C(\C)c2ccc(C)cc2C)cc1,112%
6,O=C(Cc1ccc(F)c(Cl)c1)Nc1cc(C2(C(F)(F)F)CC2)nn1CC1CCCCC1,-13.1% (active)
7,COc1ccc2nc(-c3ccc(Cl)cc3)cc(-c3nnc(SCC(=O)Nc4ccc(/C(C)=N\O)cc4)o3)c2c1,58.4%
8,CC(C)(C)CC(C)(C)Nc1c(-c2c(O)c3ccccc3oc2=O)nc2sccn12,86.6%
9,CCCCCCCCCCCC(=O)OCCNC(=O)C[n+]1ccccc1,101%
10,N#Cc1c(-c2ccc(Cl)cc2)nc(NN=Cc2cccc(Cl)c2)nc1N1CCOCC1,85.1%
11,CN(C)CCN(Cc1ccccc1)c1ccccc1,103%
12,CN(C)CC1CCC(CN(C)C)C1=O (stereo not drawn),108%
13,CC1(C)CC[C@]2(c3nnc(-c4ccncc4)o3)CC[C@H]3C(=CC[C@H]4[C@@]3(C)CC[C@H]3C(C)(C)C(=O)CC[C@]43C)[C@@H]2C1,62.2%
